# Screening data: PubChem, National Center for Advancing Translational Sciences (NCATS)
# BAZ2B block: BAZ2B (human) inhibition; Q9UIF8; AlphaScreen BAZ2B-H3K14Ac peptide displacement; Potency, µM (highest dose often 114 µM), for the others: top-dose activity change, negative = inhibition, actives largely listed as inhibitors; 4.4% of 360,000 active; AID 504333; also: potency is read from the fitted curve at half-maximal effect; % is scaled to controls: 0 for no effect and ±100 for the full control effect; nearly all actives have a fitted effect of over 60% in size
#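 Inhibition is scored as reduced AlphaScreen emission. The BAZ2B/b-H3(5-23)K14Ac complex (50 nM each) in PBS pH 7.4, 0.01% Tween-20 meets compound (up to 110 uM) for 30 min at RT before bead addition.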
# CtBP-E1A inh: inhibitors of CtBP/E1A interaction | 0.49% of 340,000 active | activity change, % (no concentration beside the values) | AID 651724 | AlphaScreen GST-E1A/His-CtBP binding, 1536-well; stronger effect = lower value; in the data active = activity change below about -65%; inconclusive = mostly about -30% to -63%; also: % is scaled to controls: 0 for no effect and ±100 for the full control effect
#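 In 5 uL wells, 23 nL compound meets equimolar GST-E1A and His-CtBP (5X stock 125 nM each) for 2 h, 37 °C. Beads (5X, 50 ug/mL) then 1 h, 37 °C, dark.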
# Six1-Eya2 blk: Six1/Eya2 interaction inhibition. Q15475+O00167. AlphaScreen GST-Six1/His-Eya2 binding, biochemical; stronger effect = lower value. activity change, % (concentration not given with the values). 0.56% of 360,000 active. AID 651725; in the data active = activity change below about -65%; inconclusive = mostly about -30% to -63%; also: % is scaled to controls: 0 for no effect and ±100 for the full control effect
#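 Homogeneous AlphaScreen proximity assay pairing GST-Six1 with His-tagged Eya2 (added as 5X mix: 250 nM and 500 nM) in 50 mM Tris pH 8.0, 300 mM NaCl, 1 mM TCEP. Glutathione donor and nickel acceptor beads; 1 h, 37 °C, dark.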
# HP1b chromo inh: inhibitors of HP1-beta chromodomain binding to methylated histone tails; AlphaScreen HP1-beta / biotin-H3K9me3 peptide binding; Potency, µM (titrated, usually from 114 µM), for inactives: top-dose activity change, negative = inhibition, actives largely listed as inhibitors; 0.56% of 390,000 active; also: potency is read from the fitted curve at half-maximal effect; nearly all actives have a fitted effect of over 70% in size
# Target sequence (P83916 whole entry, looked up): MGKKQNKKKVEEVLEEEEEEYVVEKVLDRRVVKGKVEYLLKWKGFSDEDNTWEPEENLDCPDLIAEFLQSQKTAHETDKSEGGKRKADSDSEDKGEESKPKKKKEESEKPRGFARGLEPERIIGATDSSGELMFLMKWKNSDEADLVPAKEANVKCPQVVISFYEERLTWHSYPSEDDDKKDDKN
#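 Compound inhibition of the preformed complex between 50 nM HP1-beta and 50 nM biotinylated H3K9me3 peptide was read by AlphaScreen. Buffer was PBS pH 7.4 with 0.01% Tween-20. Incubations ran 30 min at room temperature, with 10 ug/mL donor/acceptor beads.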
# JMJD2A Tudor inh: JMJD2A Tudor domain (human) inhibition | O75164 | 4.4% of 390,000 active | AID 504339 | Potency, µM (top dose mostly 114 µM), for inactives: top-dose activity change, negative = inhibition, usual class: inhibitors | AlphaScreen JMJD2A-Tudor / H3K4me3 peptide binding; also: potency is read from the fitted curve at half-maximal effect; % is scaled to controls: 0 for no effect and ±100 for the full control effect; nearly all actives have a fitted effect of over 50% in size
# G9a block: blocks human histone lysine methyltransferase G9a | 8.8% of 350,000 active | Q96KQ7 | Potency, µM (titrated, usually from 102 µM), without a hit: at the highest dose activity, negative = inhibition, hits mostly inhibitors | G9a H3K9 monomethylation, AlphaScreen, 2 h | AID 504332; also: potency is read from the fitted curve at half-maximal effect; % is scaled to controls: 0 for no effect and ±100 for the full control effect; nearly all actives have a fitted effect of over 75% in size
# Target sequence (Q96KQ7 913-1193 limits assumed): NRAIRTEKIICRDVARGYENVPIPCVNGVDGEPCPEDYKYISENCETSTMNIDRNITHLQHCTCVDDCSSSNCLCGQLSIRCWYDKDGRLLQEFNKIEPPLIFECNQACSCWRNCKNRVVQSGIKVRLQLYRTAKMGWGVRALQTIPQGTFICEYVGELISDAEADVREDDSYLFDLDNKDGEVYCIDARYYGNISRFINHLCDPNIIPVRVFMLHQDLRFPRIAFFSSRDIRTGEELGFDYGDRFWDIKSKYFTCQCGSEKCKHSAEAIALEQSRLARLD
#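 Quantitative HTS format: methyltransferase activity on a biotin-tagged H3K9 peptide is measured by AlphaScreen, using a rabbit anti-monomethyl-H3K9 antibody with streptavidin donor and anti-IgG acceptor beads. Final levels are 20 nM enzyme, 500 nM peptide, 20 uM SAM; 2 h RT.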
# * = called active by the depositor; u = inconclusive; x = not tested or not shown; ! = repeats disagree; [ ] = remark or other dose. Most compounds without a hit are left out; they make up all but 10% or so of the library. Unless noted, calls follow the shape of the dose curve; as a rule, active = well fitted inhibition curve with a large enough effect; inconclusive = small, poorly fitted or top-dose-only effect; inactive = no such curve, though single readings can be large or run the other way.
SMILES,BAZ2B block,CtBP-E1A inh,Six1-Eya2 blk,HP1b chromo inh,JMJD2A Tudor inh,G9a block
Clc1ccc(C2CC(c3ccco3)n3ncnc3N2)cc1Cl (stereo not given),-30.9%,-2.6,-3.3,11.2%,-15.1%,11.2µM*
CNC(=O)c1nnsc1S(=O)(=O)c1ccc(Cl)cc1,-14.6%,-7.7,-11.3,-14.7%,1.4%,14.1µM*
O=C(CN1CCc2ccccc21)NC(=O)NCc1ccccc1,x,x,3.8,-11.3%,-9.0%[11.4 µM],31.6µM*
O=C(O)c1cc(NC(=O)c2cccc(N3C(=O)c4ccccc4C3=O)c2)cc(C(=O)O)c1,-15.1%,-3.9,-3.2,12.1%,-15.3%,x
O=C(Oc1c(CN2CCOCC2)cc(Cl)c2cccnc12)c1ccccc1Cl,11.2µM*,-91.2*,-93.2*,34.1%,50.1µM*,2.6%
Cc1cc(O)cc2c1C(=O)/C(=C/c1ccco1)O2,u,-1.1,5.0,-30.8%,u,u
Cn1c(=O)c2cc3c(nc2n(C)c1=O)CC(c1ccccc1)CC3=O (stereo not given),-34.3%,x,-3.0,3.3%,56.2µM*,-0.7%
Cc1ccc(/C=C2/C(=O)C3(C)CCC2C3(C)C)cc1 (stereo not given),x,x,x,x,x,10.7%[12.7 µM]
CC1(NC(=O)CC(c2ccccc2)(c2ccccc2)c2ccccc2)CCN(CCCc2ccccc2)C1=O (stereo not given),3.0%,-5.3,-15.3,30.4%,-20.0%,4.6%[0.501 µM]
COc1ccccc1-c1ocnc1C(=O)N1CCN(S(=O)(=O)c2ccc(NC(C)=O)cc2)CC1,4.0%,-0.3,-17.8,28.2%,0.4%,14.1%
Clc1ccc(-c2csc(N/N=C/c3ccco3)n2)cc1,35.5µM*,-2.1,-8.5,-12.3%,u,x
Nc1ccc(C(=O)N/N=C\c2ccc(OC(=O)c3ccccc3Cl)cc2)cc1,-19.5%,x,4.5,26.4%,-7.3%,20.4%
Cc1nc2ccc(C(=O)N3c4ccccc4N=C(c4ccc5c(c4)OCO5)C3C(=O)NCc3ccccc3)cc2[nH]1 (stereo not given),x,-13.2,-10.1,x,x,x
CC1=NOC(=O)/C1=C/c1ccc2c(c1)OCO2,u,x,2.8,33.4%,-1.4%,56.2µM*
Cc1ccc(S(=O)(=O)NC(C)C(=O)Nc2cccc([N+](=O)[O-])c2)cc1 (stereo not given),-23.8%,-10.2,8.3,5.6%,-15.4%,u
COCCNc1ccc(-c2nc(-c3ccncc3)no2)cc1[N+](=O)[O-],-8.1%,x,x,42.4%,-9.9%,-27.8%[59 µM]
CS(=O)(=O)N1CCN(c2ccccc2NC(=O)c2ccc(-c3ccc(Cl)cc3Cl)o2)CC1,40.5%,8.6,-0.1,23.8%,-18.6%,-50.2%[12.7 µM]
CC1=C/C(=C(\c2cc(C)c(O)c(Br)c2)c2ccccc2S(=O)(=O)O)C=C(Br)C1=O,20µM*,-75.4*,-91.6*,28.2µM*,u,14.1µM*
CCN1CCN(c2ccc(N=Cc3ccccc3O)cc2)CC1,-32.4%,5.3,-7.1,18.4%,-5.7%,50.1µM*
Cc1ccc(S(=O)(=O)N2CCN(C(=O)CN3C(=O)NC4(CCOc5ccccc54)C3=O)CC2)cc1 (stereo not given),1.2%,5.7,-0.4,32.9%,-7.4%,56.2µM*
COc1ccc(/C=N/Nc2ccc(C(=O)O)cc2)cc1Br,u,-7.1,-8.0,12.0%,-25.9%,35.5µM*
COc1ccc(C2(c3ccc(OC)cc3)NC(=O)N(CC(=O)Nc3ccccc3C(F)(F)F)C2=O)cc1,-4.2%,-1.1,-7.1,2.9%,-27.1%,79.4µM*
O=C(Nc1ccc2c(c1)OCO2)c1cccc2c1C(=O)N(Cc1cccnc1)C2,50.1µM*,u,-21.8,7.2%,u,-5.9%[12.7 µM]
COc1ccc(/C(O)=C2/C(=O)C(=O)N(c3ccccn3)C2c2ccc(F)cc2)cc1 (stereo not given),-31.0%,2.9,1.2,0.2%,-16.3%,-14.0%
CCOC(=O)Cc1nc2ccccc2n(CC#N)c1=O,-25.2%,2.4,-0.1,34.6%,6.3%,u
SMILES,BAZ2B block,CtBP-E1A inh,Six1-Eya2 blk,HP1b chromo inh,JMJD2A Tudor inh,G9a block
C=CCn1c(COc2cccc(C)c2C)nnc1SCC(=O)N1CCN(c2ccccc2)CC1,u,5.5,-10.5,-11.0%,u,3.98µM*
COc1ccc(NC(=O)c2c(NC(=O)CCC(=O)O)sc(-c3ccccc3)c2C)cc1,-33.6%,x,-0.8,-25.1%,-19.3%,5.62µM*
Cc1ccc(C)c(NC(=S)c2ccccn2)c1,20µM*,-67.3*,u,6.31µM*,79.4µM*,u
CCC(=O)c1ccc(OCC(=O)N2CCCC2)c(OC)c1,50.1µM*,10.8,0.1,34.0%,15.1%,x
COc1ccc(NS(=O)(=O)c2ccc3c(c2)CCN3C(=O)CCC(=O)O)cc1OC,2.7%,u,-3.3,26.5%,-4.8%,-45.7%
Cc1cc(Cl)c(OCCOCCN2CCNCC2)c(Cl)c1,x,x,1.9,30.6%,-4.7%,x
CCn1c(C)cc(/C=C2/SC(=O)N(C(C)C(=O)OC)C2=O)c1C (stereo not given),u,-10.4,u,-8.0%,u,u
O=C(Cn1cc(SCc2ccc(C(F)(F)F)cc2)c2ccccc21)N1CCCC1,-16.4%,x,x,42.5%,4.0%,-4.4%[59 µM]
CC1CCC(C(=O)NC(C(=O)OCC(=O)c2ccc(Br)cc2)C(C)C)CC1 (stereo not given),1.1%,x,x,49.5%,-2.4%,7.9%[59 µM]
CN1CCN(CCOc2ccc(Cc3ccccc3)cc2)CC1,-31.9%,1.2,-0.2,19.9%,u,u
COc1ccccc1NC(=O)COC(=O)Cn1c(C)csc1=O,x,-19.4,13.7,x,x,x
Nc1ccc(S(=O)(=O)Nc2nccc(/C=C/c3ccc(Cl)cc3Cl)n2)cc1,-6.2%,u,6.9,-8.0%,-6.7%,-10.3%
CCC1Sc2ccc(S(=O)(=O)N3CCN(c4ccccc4)CC3)cc2NC1=O (stereo not given),-32.6%,-21.0,-9.3,-7.6%,12.6µM*,17.8µM*
O=c1cc(CN2CCN(S(=O)(=O)c3ccccc3)CC2)nc2ccc(Cl)cn12,2.7%,6.3,-7.2,42.4%,4.1%,-6.3%[0.501 µM]
COc1cccc(CN(Cc2cccnc2)S(=O)(=O)c2ccc(-n3cnnn3)c(C)c2)c1OC,u,10.1,-1.1,20.5%,u,25.1µM*
CCOc1ccc2oc(C(=O)OCC(=O)NC3CC3)c(C)c2c1,-2.0%,-5.2,0.1,17.0%,-1.4%,10.5%
COc1ccccc1C(=O)Nc1nnc(S(=O)(=O)N2CCCCCC2)s1,7.08µM*!,-17.4,7.2,48.2%,20µM*!,10µM*!
CCOC(=O)Cn1c(S(=O)(=O)Cc2ccccc2)nc2ccccc21,-1.5%,-0.6,0.0,26.8%,-7.6%,39.8µM*
Cc1noc(C)c1COc1ccccc1C(=O)Nc1cccc(S(=O)(=O)N(C)C)c1,5.5%,-14.4,3.2,8.5%,-17.1%,-38.2%
O=S(=O)(Nc1ccccc1)c1cccc2nsnc12,50.1µM*,6.8,4.0,u,u,u
